In all, about 65,000 compounds went through this assay and about 2,100 (3.2%) showed an effect of 50% or more. The median lay at about -52%. Only a selection was taken, and strong results are over-represented in it overall.

The test has as its system Plasmodium falciparum. In words: Screen against P. falciparum Asexual Blood Stage (ABS), at 5uM. Type of test: functional, Dd2. Particulars: tested at 5 uM.
For the molecule `CN(C)C(CNCc1nc(-c2ccsc2)no1)c1cccc(F)c1` (stereo not drawn), the INHIBITION was -31.3%.
For `COc1ccc(F)c(-c2cc(C)nc(N)n2)c1` the value was -23.9%; for `Cc1cc(CN2C[C@@H](C)[C@@]3(CCN(CC(=O)N(C)C)C3=O)C2)oc1C`, -100%.
For `CN(Cc1ccco1)[C@@H]1CN(Cc2cccnc2)C[C@@H]2CCCO[C@@H]21` the value was 29.1%; for `Cc1nc(C)n(CC2CCCCN2Cc2nc(-c3ccco3)no2)n1` (stereo not drawn), 61.7%.
For the molecule `COc1ccc(CN2C[C@@H](CN(C)C)[C@@H](CO)C2)cc1CN1CCCC1`, the INHIBITION is given as -71%.
Consider `N#Cc1c(Cl)nsc1NCCCN1C(=O)COc2ccccc21`, for which the INHIBITION was found to be 58.1%.
For `O=C(N[C@@H]1CNCCC[C@H]1O)c1ccc(OCCN2CCCC2)cc1` the value was -65.9%.
Turning to `CC(C)[C@@H]1CN(CCOc2ccccc2)C[C@H]1NS(=O)(=O)N(C)C`, the INHIBITION is reported as 40.3%.
For `CCOCCNc1nc(C2CCCC2)nc2c1cnn2C` the value was -129%; for `Cc1nc2c(c(NC3CC3)n1)CCN(C(=O)CCO)CC2`, -79.7%; for `N#Cc1ccc(CN2CCCC3(Cc4ccccc4CNC3=O)C2)cc1` (stereo not drawn), 10.7%.
For `CCN1CCC2(CC1)CC(COC)N(Cc1csc(C)n1)C2` (stereo not drawn) the value was -19.2%; for `Cc1ccc(CN2CCOC3(CCCN(c4cccc(F)c4)C3)C2)o1` (stereo not drawn), 51.6%.
For `CCc1n[nH]c(C2CN(C(=O)c3ccnc(N(C)C)c3)CCO2)n1` (stereo not drawn) the value was -77.2%; for `O=C(CSC1=NS(=O)(=O)c2cc(F)ccc2N1)Nc1ccc(Cl)c(Cl)c1`, -21.5%; for `c1cc(-c2nc3c(c(NCCc4c[nH]cn4)n2)CCNCC3)ccn1`, -225%.
Consider `O=C1Nc2ccccc2CN(CC=Cc2ccccc2)C12CCNC2` (stereo not drawn), for which the INHIBITION stood at 60.2%.
`CN(Cc1cn2c(n1)CN(C1CCOCC1)CC2)Cc1ccco1`: the INHIBITION was -29.2%.
Then `CCC(=O)N1CCCC1c1nc(N(C)C)ncc1-c1ccc(Cl)cc1` (stereo not drawn), with 19.6%.
Then `COc1ccc(CN2C[C@@H]3OCCN(CCN4CCCC4)[C@@H]3C2)cc1`, with 64%; and `O=C(Cc1ccncc1)N1C[C@H]2CC[C@@H](C1)N(Cc1ccccc1)C2=O`, with -99.2%; and `CS(=O)(=O)NCCCN1CCCC1c1ccsc1` (stereo not drawn), with -73.1%.
For `CN(Cc1cscn1)C(=O)C(c1ccccc1)N1CCSCC1` (stereo not drawn) the value was 13.8%.
For `COCc1cn(C2CCN(CCC(C)c3ccccc3)CC2)nn1` (stereo not drawn), the INHIBITION is recorded as -46.3%.
For `Cc1cnn(CCNCCCOc2ccc3c(c2)OCO3)c1` the value was 50.6%; for `COc1cccc(CC(=O)N2CCC3(CC2)OCCCC3O)c1OC` (stereo not drawn), -112%; for `CCCc1nc(N2CCN(Cc3ccccn3)CC2)c2cnn(C)c2n1`, 19.2%.
For `Cc1cc(C(=O)NCCN2CCCC(C)C2)nn1C` (stereo not drawn) the value was -67.5%.
For `CCOc1ccc(NC(C)=O)cc1S(=O)(=O)Nc1cc(C)on1` the value was -90.8%.
Regarding `CN1CCN(C[C@@H]2OC[C@H]3CN(Cc4cccc(F)c4)CC[C@H]32)CC1`, the INHIBITION is reported as 19.2%.
For `CSCCCN1C[C@H](NC(=O)c2ccc(CO)cc2)[C@@H](C2CC2)C1` the value was 17.3%; for `C=C/C=c1\c(=C/C)oc2c(NCc3ccccc3)nc(C)nc12`, 3.94%.
For `c1csc(CN2CC3(CCN(Cc4ccsc4)C3)C2)n1` the value was -42.4%.
Regarding `CC(C)N1CCC2(C=C(C(=O)N(C)C)c3ccccc32)CC1`, the INHIBITION was found to be -3.5%.
`CC(Cn1cccn1)NCCCc1nc(-c2cccs2)no1` (stereo not drawn): the INHIBITION was 67.8%.
For `Cc1cccc(CNC2CCCc3c2cnn3C)c1` (stereo not drawn) the value was -37.4%.
Then `CC(C)c1nc(CN(C)C2CCN(CCNS(C)(=O)=O)C2)no1` (stereo not drawn), with -20.9%.
Then `Cc1c(C)n(Cc2ccccn2)c2nc3c(c(N)c12)CCCCCC3`, with 60.3%; and `CC(C)c1nn(C)c(N(C)C)c1CNC1CCc2cc(F)ccc21` (stereo not drawn), with 0.843%; and `CC(C)C(NC(N)=O)C(=O)NCc1ccc(N2CCCC2)nc1` (stereo not drawn), with -34.4%.
Regarding `NCCc1nc(N(Cc2nccs2)C2CC2)c2ccccc2n1`, the INHIBITION is -53.9%.
With `O=C(NCCNc1ccc(Br)cn1)c1ccc(O)cc1`, the INHIBITION is on record as -20.5%.
For `CCc1ccc(C(CNC(=O)c2c(C)noc2C)N(C)C)cc1` (stereo not drawn) the value was -71.9%; for `c1ccc(Cc2noc(CCNC3CCOC4(CCOCC4)C3)n2)cc1` (stereo not drawn), -43.3%; for `Cn1ccnc1SCCNC1CCN(c2ncccn2)CC1`, -11.4%.
As to `Cc1cccc(C(C(=O)N2CC(Oc3ccccc3F)C2)N(C)C)c1` (stereo not drawn), the INHIBITION is recorded as 2.84%.
Regarding `CCc1nnc2n1CCN(Cc1ncc(-c3ccccc3)o1)C2`, the INHIBITION is listed as 46.9%.
Then `Cc1cc(C(=O)NC2CCc3c(ccc(=O)n3CCN(C)C)C2)no1` (stereo not drawn), with -24%.
Then `CCn1ccnc1CN1CCN(CC(=O)NC(C2CC2)C2CC2)CC1`, with 61.4%; and `Cc1ccc(N2CCc3ncnc(C4CC4)c3CC2)nn1`, with -150%; and `CN1CCC2(CC1)CC(NC(=O)c1csnn1)c1ccccc1O2` (stereo not drawn), with -8.75%.
In the case of `O=C(N1CCOCC1)[C@@]12CCO[C@@H]1CCN(Cc1cccc(F)c1)C2`, the INHIBITION is given as -26.7%.
Then `NCC(c1ccc(Cl)cc1)N1CCc2sccc2C1` (stereo not drawn), with 66.5%; and `NC(=O)CN1CCC(OCc2ccc(Cl)c(Cl)c2)CC1`, with 32.6%; and `NC1CCCc2c1cnn2-c1cc(F)cc(F)c1` (stereo not drawn), with 53.6%.
For `Cc1n[nH]cc1CNC1CCN(c2cccc(C(F)(F)F)c2)CC1` the value was 62.8%; for `Cc1cc(CN2CCCC2)cc(Oc2ccc3c(c2)CC(CN)O3)c1` (stereo not drawn), 28.4%.

Source of the values: ChEMBL document CHEMBL4513216, “Probing the Open Global Health Chemical Diversity Library for Multistage-Active Starting Points for Next-Generation Antimalarials” (ACS Infect Dis, 2020).
